Results on eight molecules are retold here after PubChem BioAssay (NCI).

What all share (experiment): NCI-60 one-dose screen, 48 h (100 = growth as untreated, 0 = no growth, -100 = all killed)
The test system of one assay is HCT-15 colon. To be noted: 10 µM unless noted.
A further assay concerns HT29 colon. To be noted: 10 µM unless noted.
In another assay the test system is SNB-75 CNS. To be noted: 10 µM unless noted.
A further assay relates to SNB-19 CNS. Particulars: 10 µM unless noted.
For the next assay, the system named is U251 CNS. To be noted: 10 µM unless noted.
A further assay deals with PC-3 prostate. Particulars: 10 µM unless noted.
The subject of the next assay is SK-MEL-5 melanoma. To be noted: 10 µM unless noted.
The subject of another assay is UACC-62 melanoma. To be noted: 10 µM unless noted.
The subject of the next assay is LOX IMVI melanoma. To be noted: 10 µM unless noted.
Another assay concerns SK-MEL-28 melanoma. To be noted: 10 µM unless noted.
Another assay concerns SK-MEL-2 melanoma. To be noted: 10 µM unless noted.
A further assay deals with EKVX NSCLC. Particulars: 10 µM.
Another assay deals with SN12C renal. Particulars: 10 µM unless noted.
The next assay has as its system UO-31 renal. Particulars: 10 µM unless noted.
The subject of the next assay is TK-10 renal. Particulars: 10 µM unless noted.
The subject of another assay is ACHN renal. Particulars: 10 µM unless noted.
The subject of a further assay is CAKI-1 renal. Particulars: 10 µM unless noted.
Another assay has as its system A498 renal. Particulars: 10 µM unless noted.
The test system of the next assay is CCRF-CEM leukemia. To be noted: 10 µM.
In another assay the test system is MOLT-4 leukemia. To be noted: 10 µM unless noted.

This is part of a sample that, as a whole, favours compounds with a hit. Of some 83,000 tested, about 20% had one in any assay.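 Results are percent growth after 48 hours of single-concentration exposure. 100 means growth as in untreated cells, lower positive values show inhibition; negative values down to -100 show cell death.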 Unmarked numbers belong to inactive results. Activity calls are given as the source filed them. Rule for the calls: active = growth percent below 10; inactive = the rest.

In the case of `O=C(N/N=C\c1ccc(Cl)cc1)C(=O)N/N=C\c1ccc(Cl)cc1`, the growth in the assay with HCT-15 colon was 101%; in the assay on HT29 colon, 103%; with SNB-75 CNS, 88.3%; in the assay on SNB-19 CNS, 96%; in the assay on U251 CNS it was 101%; in the assay with PC-3 prostate, 94.5%. Further, the growth is 109% with SK-MEL-5 melanoma; 97.4% with UACC-62 melanoma; 106% with LOX IMVI melanoma; 111% in the assay with SK-MEL-28 melanoma; 98.4% in the assay on SK-MEL-2 melanoma; 102% in the assay on EKVX NSCLC. The growth in the assay with SN12C renal is 90.8%; in the assay on UO-31 renal, 78.3%; in the assay with TK-10 renal, 105%; in the assay with ACHN renal it was 96.8%; in the assay with CAKI-1 renal it was 94.6%; with A498 renal, 101%. For the same molecule, the growth in the assay with CCRF-CEM leukemia was 90.7%; in the assay on MOLT-4 leukemia, 98.1%.
On to `COC1(OC)N=C(N)C2(C#N)C3(C(=O)Nc4ccccc43)C12C#N` (stereo not given), for which the growth is 83.8% with HCT-15 colon; 98.9% in the assay with HT29 colon; 66.5% in the assay with SNB-75 CNS; 108% in the assay with SNB-19 CNS; 67.9% with U251 CNS; 87% in the assay with PC-3 prostate. The growth is 81.8% in the assay with SK-MEL-5 melanoma; 47% in the assay with UACC-62 melanoma; 50.3% in the assay on LOX IMVI melanoma; 103% in the assay on SK-MEL-28 melanoma; 83.5% with SK-MEL-2 melanoma; 77.4% in the assay on EKVX NSCLC. Moreover, the growth with SN12C renal was 93.8%; in the assay on UO-31 renal, 52.9%; with TK-10 renal, 98%; in the assay with ACHN renal, 67.3%; with CAKI-1 renal it was 21.3%; with A498 renal it was -9.49% (active). The growth with CCRF-CEM leukemia is 77.8%.
Consider `COc1cc(N)c2nccc(C)c2c1OC`, for which the growth was 115% in the assay with HCT-15 colon; 111% in the assay on HT29 colon; 103% in the assay with SNB-75 CNS; 109% with SNB-19 CNS; 99.4% with U251 CNS; 108% with PC-3 prostate. Besides, the growth in the assay on SK-MEL-5 melanoma is 101%; in the assay with UACC-62 melanoma, 93.7%; in the assay on LOX IMVI melanoma, 96.2%; in the assay with SK-MEL-28 melanoma it was 115%; in the assay with SK-MEL-2 melanoma, 103%; with EKVX NSCLC, 92.7%. Also, the growth in the assay on SN12C renal is 98.8%; in the assay on UO-31 renal it was 164%; in the assay with TK-10 renal, 116%; in the assay on ACHN renal, 110%; with CAKI-1 renal, 98.4%; in the assay on A498 renal, 93.5%. Moreover, the growth in the assay on CCRF-CEM leukemia is 101%.
On to `COc1cc2c(cc1OC)C(Cc1cc(OC)c(OC)cc1[N+](=O)[O-])=NCC2`, for which the growth was 95.8% with HCT-15 colon; 50.9% with HT29 colon; 88.2% in the assay on SNB-75 CNS; 94.3% with SNB-19 CNS; 77.4% with U251 CNS; 69.2% in the assay on PC-3 prostate. Besides, the growth with SK-MEL-5 melanoma is 93.6%; in the assay with UACC-62 melanoma, 83.7%; with LOX IMVI melanoma it was 75.1%; in the assay on SK-MEL-28 melanoma, 92.7%; with SK-MEL-2 melanoma, 92.9%; in the assay with EKVX NSCLC, 92.8%. Moreover, the growth with SN12C renal was 77.9%; with UO-31 renal it was 66.9%; in the assay with TK-10 renal, 73.4%; in the assay on ACHN renal, 85.2%; in the assay with CAKI-1 renal, 87.9%; in the assay with A498 renal it was 56.4%. The growth in the assay on CCRF-CEM leukemia is 88.3%; with MOLT-4 leukemia, 92.4%.
Take `COc1cc(NC(=O)CSc2nc3ccc(Cl)cc3c(=O)n2-c2ccc(F)cc2)cc(OC)c1OC`: the growth is 84.5% in the assay on HCT-15 colon; 97.9% with HT29 colon; 72.6% in the assay with SNB-75 CNS; 82.2% in the assay with SNB-19 CNS; 82.1% in the assay on U251 CNS; 73% with PC-3 prostate. The growth in the assay on SK-MEL-5 melanoma is 73.9%; in the assay on UACC-62 melanoma, 71.3%; with LOX IMVI melanoma, 73.5%; in the assay with SK-MEL-28 melanoma, 95.4%; with SK-MEL-2 melanoma it was 92.6%; in the assay on EKVX NSCLC, 67.8%. For the same molecule, the growth in the assay on SN12C renal is 78.7%; in the assay with UO-31 renal it was 40.6%; with TK-10 renal, 97.8%; with ACHN renal it was 85.6%; in the assay with CAKI-1 renal, 71.5%; in the assay with A498 renal, 34.8%. Further, the growth in the assay with CCRF-CEM leukemia was 94%.
With `Brc1c(-c2ccncc2)nc2n1CCS2`, the growth in the assay on HCT-15 colon was 105%; with HT29 colon, 87%; with SNB-75 CNS, 101%; in the assay with SNB-19 CNS it was 103%; in the assay with U251 CNS, 91.3%; in the assay on PC-3 prostate, 84.5%. Moreover, the growth in the assay with SK-MEL-5 melanoma was 103%; in the assay with UACC-62 melanoma, 84.4%; with LOX IMVI melanoma, 89.4%; in the assay with SK-MEL-28 melanoma, 93.5%; with SK-MEL-2 melanoma, 92.7%; in the assay on EKVX NSCLC, 110%. For the same molecule, the growth in the assay with SN12C renal was 91.7%; in the assay with UO-31 renal, 94.5%; in the assay with TK-10 renal it was 97.5%; in the assay on ACHN renal it was 87.7%; in the assay on CAKI-1 renal it was 90.2%; with A498 renal it was 77.6%. Moreover, the growth with CCRF-CEM leukemia is -8.76% (active); in the assay with MOLT-4 leukemia, 87.3%.
Regarding `Cc1ccc2c(c1)C(=O)CCS2`, the growth with HCT-15 colon is 90.8%; in the assay with HT29 colon, 103%; with SNB-75 CNS, 80.8%; in the assay with SNB-19 CNS, 111%; in the assay with U251 CNS it was 92.9%; with PC-3 prostate, 101%. The growth was 104% with SK-MEL-5 melanoma; 97.4% in the assay with UACC-62 melanoma; 95% with LOX IMVI melanoma; 102% in the assay on SK-MEL-28 melanoma; 119% with SK-MEL-2 melanoma; 100% in the assay with EKVX NSCLC. Besides, the growth was 101% in the assay on SN12C renal; 83.8% in the assay on UO-31 renal; 90.8% with TK-10 renal; 107% with ACHN renal; 99% in the assay on CAKI-1 renal; 82.8% in the assay on A498 renal. In addition, in the assay with CCRF-CEM leukemia, the growth was 109%.
As to `Cc1nc2c(nnn2-c2ccccc2)c2nc(-c3ccc(Cl)cc3)oc(=O)c12`, the growth in the assay on HCT-15 colon is 108%; in the assay on HT29 colon it was 115%; in the assay on SNB-75 CNS it was 91.4%; in the assay with SNB-19 CNS, 107%; in the assay with U251 CNS, 106%; in the assay with PC-3 prostate, 105%. Besides, the growth was 103% in the assay with SK-MEL-5 melanoma; 98.4% in the assay on UACC-62 melanoma; 96.9% in the assay on LOX IMVI melanoma; 102% in the assay on SK-MEL-28 melanoma; 107% in the assay with SK-MEL-2 melanoma; 110% in the assay on EKVX NSCLC. Besides, the growth in the assay with SN12C renal was 104%; in the assay on UO-31 renal it was 83%; in the assay on TK-10 renal, 108%; in the assay with ACHN renal it was 107%; in the assay with CAKI-1 renal, 94.7%; with A498 renal, 105%. Besides, the growth with CCRF-CEM leukemia was 103%.
